Laboratory results published in PubChem BioAssay (EPA / NIEHS).
Values joined by “and” are separate entries in the source; they are usually repeats but may differ in a detail not shown here. Identical values can stand only once. Active and inactive are the calls of the source. Rule for the calls: active = hit-call score of the fitted dose curve at least 0.9, where 1 is the maximum; inactive = score below 0.9.

How the values were obtained:
[1] = ATG_E_Box_CIS: Attagene CIS-FACTORIAL HepG2 Assay for human Enhancer Box (E-box) (AID 2282936); conditions: HepG2 E-box cis-reporter transcription, actives raise or lower the signal
How it was run: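 Cells: HepG2 (human liver), transient MRTU transfection. Exposure 24 h. RNA → oligo(dT) RT → PCR → 6-FAM label → HpaI → CE. Activity fitted both directions relative to DMSO.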

[2] = ATG_EGR_CIS: Attagene CIS-FACTORIAL HepG2 Assay for human Early Growth Response 1 (EGR1) (AID 2282938); conditions: HepG2 Attagene CIS-FACTORIAL EGR reporter mRNA; actives raise or lower the signal
How it was run: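 Endpoint derived by bidirectional fitting versus DMSO vehicle. Method: cis-promoter reporter units transfected into HepG2, 24 h dosing, RNA isolation, RT-PCR with 6-FAM primer extension and HpaI digestion, then capillary electrophoresis fluorescence detection.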

[3] = ATG_M_19_CIS: Attagene CIS-FACTORIAL HepG2 Assay for M19 Transcription Factor (Internal Marker) (AID 2282939); conditions: HepG2 Attagene CIS-FACTORIAL M19 internal marker reporter; actives raise or lower the signal
How it was run: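 In this multiplexed cell assay, transiently transfected HepG2 reporter units report endogenous transcription-factor activity; after 24 hours of treatment, labelled reporter cDNA fragments are quantified by capillary electrophoresis and fitted bidirectionally against DMSO.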

[4] = ATG_ERE_CIS: Attagene CIS-FACTORIAL HepG2 Assay for Estrogen Response Element (ERE) (AID 2282940); conditions: HepG2 ERE cis-reporter, Attagene RNA transcript; actives raise or lower the signal
How it was run: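 Measuring endogenous transcription factor output, the assay doses transfected HepG2 cells for 24 hours and quantifies reporter transcripts by fluorescent RT-PCR and capillary electrophoresis, with DMSO as baseline.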

[5] = ATG_Ets_CIS: Attagene CIS-FACTORIAL HepG2 Assay for human Erythroblast Transformation Specific (ETS) (AID 2282941); conditions: HepG2 ETS cis-reporter transcription, actives raise or lower the signal
How it was run: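 After transient cis-reporter transfection, HepG2 cells receive test chemical for 24 h. Reporter mRNA levels, measured by RT-PCR and capillary electrophoresis fluorescence, are analysed bidirectionally relative to the DMSO baseline.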

[6] = target: Hepatocyte nuclear factor 3-beta (Homo sapiens) (UniProt Q9Y261); experiment: ATG_FoxA2_CIS: Attagene CIS-FACTORIAL HepG2 Assay for human Forkhead box A2 (FOXA2) (AID 2282942); conditions: HepG2 cis-reporter transcription factor activity, 24 h; actives raise or lower the signal
How it was run: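 Measured: reporter mRNA induction or loss in HepG2 transiently carrying multiple cis-regulated reporter units, 24 h after dosing. Quantified by RT-PCR plus capillary electrophoresis, normalised to DMSO.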

[7] = ATG_FoxO_CIS: Attagene CIS-FACTORIAL HepG2 Assay for human Forkhead box O (FoxO) (AID 2282943); conditions: HepG2 Attagene cis-reporter, FoxO element, mRNA; actives raise or lower the signal
How it was run: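 HepG2, transient MRTU transfection (cis element, endogenous TFs). Dose 24 h. TriZol RNA → oligo(dT) RT → PCR → 6-FAM primer extension → HpaI cut → CE. Gain/loss vs DMSO.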

[8] = ATG_GATA_CIS: Attagene CIS-FACTORIAL HepG2 Assay for human GATA Binding Protein (AID 2282944); conditions: HepG2 GATA cis-element reporter, Attagene multiplex mRNA; actives raise or lower the signal
How it was run: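 Measures endogenous transcription factor-driven reporter mRNA in HepG2 cells transiently carrying cis-regulated constructs. 24 h dosing; RNA via oligo(dT) reverse transcription, PCR, HpaI digestion, capillary electrophoresis; fitted relative to DMSO.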

[9] = ATG_GLI_CIS: Attagene CIS-FACTORIAL HepG2 Assay for human Zinc Finger Protein GLI1 (AID 2282945); conditions: HepG2, Attagene cis-factorial reporter mRNA, GLI element; actives raise or lower the signal
How it was run: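 Bidirectional curve fits relative to DMSO, using reporter mRNA levels from RT-PCR plus capillary electrophoresis. Cells were HepG2 transiently carrying cis-regulated reporter constructs, harvested 24 h after dosing.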

[10] = ATG_ISRE_CIS: Attagene CIS-FACTORIAL HepG2 Assay for human Interferon Regulatory Factor 1 (IRF1) binding to an Interferon-Stimulated Response Element (ISRE) (AID 2282948); conditions: HepG2 ISRE cis-reporter (Attagene), mRNA transcription readout; actives raise or lower the signal
How it was run: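 Quantitation relies on labelled RT-PCR fragments separated by capillary electrophoresis. Human HepG2 cells bearing cis-promoter reporter constructs were treated 24 h; DMSO served as baseline for bidirectional fitting.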

[11] = ATG_M_32_CIS: Attagene CIS-FACTORIAL HepG2 Assay for M32 Transcription Factor (Internal Marker) (AID 2282949); conditions: HepG2 Attagene cis-factorial M32 reporter, mRNA; actives raise or lower the signal;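 note: background control marker of the multiplexed CIS panel rather than a real target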
How it was run: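 HepG2 cells transiently transfected with multiplexed cis-regulated reporter units, dosed 24 h. Reporter mRNA quantified by RT-PCR, 6-FAM labelling, HpaI digestion and capillary electrophoresis; bidirectional fit vs DMSO.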

[12] = ATG_M_06_CIS: Attagene CIS-FACTORIAL HepG2 Assay for M06 Transcription Factor (Internal Marker) (AID 2282950); conditions: HepG2 Attagene CIS-FACTORIAL M06 internal marker reporter; actives raise or lower the signal
How it was run: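 One of many multiplexed endpoints: HepG2 reporter mRNA after 24 h dosing, detected by RT-PCR and capillary electrophoresis fluorescence; gain or loss of signal analysed against DMSO.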

[13] = target: Hypoxia-inducible factor 1-alpha (Homo sapiens) (UniProt Q16665); experiment: ATG_HIF1a_CIS: Attagene CIS-FACTORIAL HepG2 Assay for human Hypoxia Inducible Factor 1 (HIF1A) (AID 2282951); conditions: HepG2 Attagene cis-factorial HIF1a reporter transcription; actives raise or lower the signal
How it was run: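 Dosed 24 h, transfected HepG2 cells yielded total RNA whose reporter transcripts were RT-PCR-amplified and sized by capillary electrophoresis using fluorescent labelling; DMSO defined baseline, with gain and loss of signal both fitted.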

[14] = target: Hepatocyte nuclear factor 6 (Homo sapiens) (UniProt Q9UBC0); experiment: ATG_HNF6_CIS: Attagene CIS-FACTORIAL HepG2 Assay for human Hepatocyte Nuclear Factor 6 (HNF6) (AID 2282952); conditions: HepG2 Attagene cis-factorial HNF6 reporter transcription; actives raise or lower the signal
How it was run: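 HepG2 cells transiently transfected with cis-element-driven multiple reporter transcription units, dosed 24 h; reporter mRNA quantified by RT-PCR, FAM primer extension, HpaI digestion and capillary electrophoresis; bidirectional fit versus DMSO baseline.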

[15] = target: Heat shock factor protein 1 (Homo sapiens) (UniProt Q00613); experiment: ATG_HSE_CIS: Attagene CIS-FACTORIAL HepG2 Assay for human Heat Shock Transcription Factor 1 (HSE) (AID 2282953); conditions: HepG2 HSE cis-reporter, Attagene RNA transcription; actives raise or lower the signal
How it was run: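 Using HepG2 with transfected cis-driven reporter constructs, compound effects on endogenous factor activity are scored as reporter mRNA change at 24 h. Detection: RT-PCR, HpaI digestion, capillary electrophoresis; bidirectional fitting to DMSO.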

[16] = ATG_MRE_CIS: Attagene CIS-FACTORIAL HepG2 Assay for human Metal Responsive Element (MRE) (AID 2282954); conditions: HepG2 MRE cis-reporter transcription, Attagene multiplex; actives raise or lower the signal
How it was run: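 Transient MRTU transfection of HepG2 (FuGene 6); 24 h dosing; total RNA → oligo(dT) RT, PCR, 6-FAM primer extension, HpaI cut, CE. Bidirectional fit vs DMSO.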

[17] = ATG_PBREM_CIS: Attagene CIS-FACTORIAL HepG2 Assay for human Phenobarbital-responsive Enhancer Module (PBREM) (AID 2282955); conditions: HepG2 PBREM cis-reporter, Attagene multiplexed transcription; actives raise or lower the signal
How it was run: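 Transfected liver-derived HepG2 cells exposed 24 h; PBREM reporter transcript quantified via RT-PCR and capillary electrophoresis, with activity in either direction referenced to DMSO.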

[18] = target: Paired box protein Pax-6 (Homo sapiens) (UniProt P26367); experiment: ATG_Pax6_CIS: Attagene CIS-FACTORIAL HepG2 Assay for human Paired Box 6 (PAX6) (AID 2282956); conditions: HepG2 CIS-FACTORIAL PAX6 reporter transcription, RNA readout; actives raise or lower the signal
How it was run: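 After twenty-four hours of chemical exposure, transfected HepG2 cells are harvested for RNA. Cis-promoter reporter transcripts are amplified, fluorescently labelled and sized by capillary electrophoresis, with gain and loss of signal scored against DMSO.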

[19] = ATG_GRE_CIS: Attagene CIS-FACTORIAL HepG2 Assay for human Glucocorticoid Response Elements (GRE) (AID 2282947); conditions: HepG2 GRE cis-reporter, Attagene multiplex mRNA; actives raise or lower the signal
How it was run: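 Transient MRTU transfection of human HepG2 liver cells; cis-regulated reporters report endogenous factors. 24 h dosing → RNA isolation → RT-PCR → 6-FAM primer extension → HpaI cut → CE fragment analysis. Bidirectional fit, DMSO negative control.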

Measured: AC50

Chain of Hypoxia-inducible factor 1-alpha (Homo sapiens) (Q16665 whole entry, looked up): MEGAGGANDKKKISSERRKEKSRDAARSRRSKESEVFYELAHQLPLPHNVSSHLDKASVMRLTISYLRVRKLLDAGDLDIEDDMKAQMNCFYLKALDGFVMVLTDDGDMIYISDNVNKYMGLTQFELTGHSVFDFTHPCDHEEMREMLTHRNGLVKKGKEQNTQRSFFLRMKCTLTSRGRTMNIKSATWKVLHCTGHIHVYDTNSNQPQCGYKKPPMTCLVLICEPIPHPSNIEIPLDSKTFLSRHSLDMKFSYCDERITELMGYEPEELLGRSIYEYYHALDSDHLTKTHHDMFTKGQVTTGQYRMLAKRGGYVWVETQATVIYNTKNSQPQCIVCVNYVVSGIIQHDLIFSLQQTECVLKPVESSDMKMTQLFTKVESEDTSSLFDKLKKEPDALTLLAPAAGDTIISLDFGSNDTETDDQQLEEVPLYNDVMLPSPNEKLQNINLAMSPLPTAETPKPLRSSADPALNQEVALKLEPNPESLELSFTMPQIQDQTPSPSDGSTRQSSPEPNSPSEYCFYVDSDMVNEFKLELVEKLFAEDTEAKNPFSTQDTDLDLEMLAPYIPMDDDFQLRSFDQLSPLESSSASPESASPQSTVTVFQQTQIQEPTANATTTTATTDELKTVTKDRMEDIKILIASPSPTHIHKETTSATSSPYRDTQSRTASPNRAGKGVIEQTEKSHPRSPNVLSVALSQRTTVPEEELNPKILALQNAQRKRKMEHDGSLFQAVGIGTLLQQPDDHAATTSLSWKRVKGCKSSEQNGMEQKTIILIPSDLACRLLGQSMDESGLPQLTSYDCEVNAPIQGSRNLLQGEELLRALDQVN
Chain of Hepatocyte nuclear factor 6 (Homo sapiens) (Q9UBC0 whole entry, looked up): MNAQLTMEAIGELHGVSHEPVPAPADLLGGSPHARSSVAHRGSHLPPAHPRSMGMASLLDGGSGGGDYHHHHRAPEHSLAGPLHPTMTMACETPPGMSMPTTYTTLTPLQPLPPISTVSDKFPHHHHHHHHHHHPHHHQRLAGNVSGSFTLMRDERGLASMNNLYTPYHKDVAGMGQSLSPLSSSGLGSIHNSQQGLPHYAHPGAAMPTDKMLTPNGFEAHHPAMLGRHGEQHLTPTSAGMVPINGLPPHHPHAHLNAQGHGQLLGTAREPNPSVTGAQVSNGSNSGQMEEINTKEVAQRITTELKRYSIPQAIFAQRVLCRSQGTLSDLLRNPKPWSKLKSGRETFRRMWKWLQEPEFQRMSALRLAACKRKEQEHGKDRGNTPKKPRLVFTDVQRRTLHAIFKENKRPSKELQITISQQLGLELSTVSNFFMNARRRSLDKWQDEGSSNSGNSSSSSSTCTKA
Chain of Paired box protein Pax-6 (Homo sapiens) (P26367 whole entry, looked up): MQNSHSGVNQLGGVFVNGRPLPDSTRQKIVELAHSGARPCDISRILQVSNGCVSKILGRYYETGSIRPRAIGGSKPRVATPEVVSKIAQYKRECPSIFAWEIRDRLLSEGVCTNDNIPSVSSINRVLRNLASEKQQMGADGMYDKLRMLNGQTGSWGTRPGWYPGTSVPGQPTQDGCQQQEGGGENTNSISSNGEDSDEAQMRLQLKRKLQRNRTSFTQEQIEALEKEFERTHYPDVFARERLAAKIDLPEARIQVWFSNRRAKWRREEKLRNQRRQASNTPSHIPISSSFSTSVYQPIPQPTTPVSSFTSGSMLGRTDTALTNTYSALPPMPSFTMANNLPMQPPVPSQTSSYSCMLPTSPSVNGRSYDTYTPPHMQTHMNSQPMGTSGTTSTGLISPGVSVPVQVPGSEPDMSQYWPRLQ
Chain of Heat shock factor protein 1 (Homo sapiens) (Q00613 whole entry, looked up): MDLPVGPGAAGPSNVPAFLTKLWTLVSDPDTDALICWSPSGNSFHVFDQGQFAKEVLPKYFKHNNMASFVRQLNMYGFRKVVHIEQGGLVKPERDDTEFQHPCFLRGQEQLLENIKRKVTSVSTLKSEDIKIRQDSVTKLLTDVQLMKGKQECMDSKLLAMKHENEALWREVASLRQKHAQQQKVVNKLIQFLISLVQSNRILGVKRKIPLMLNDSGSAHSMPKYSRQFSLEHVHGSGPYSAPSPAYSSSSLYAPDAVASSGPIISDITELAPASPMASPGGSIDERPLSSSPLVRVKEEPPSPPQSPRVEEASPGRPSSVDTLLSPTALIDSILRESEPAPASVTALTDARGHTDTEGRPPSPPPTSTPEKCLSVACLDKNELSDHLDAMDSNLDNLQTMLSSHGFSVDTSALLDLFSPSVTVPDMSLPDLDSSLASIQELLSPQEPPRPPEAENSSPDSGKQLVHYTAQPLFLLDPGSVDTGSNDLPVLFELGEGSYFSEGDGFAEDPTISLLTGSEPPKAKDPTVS
Chain of Hepatocyte nuclear factor 3-beta (Homo sapiens) (Q9Y261 whole entry, looked up): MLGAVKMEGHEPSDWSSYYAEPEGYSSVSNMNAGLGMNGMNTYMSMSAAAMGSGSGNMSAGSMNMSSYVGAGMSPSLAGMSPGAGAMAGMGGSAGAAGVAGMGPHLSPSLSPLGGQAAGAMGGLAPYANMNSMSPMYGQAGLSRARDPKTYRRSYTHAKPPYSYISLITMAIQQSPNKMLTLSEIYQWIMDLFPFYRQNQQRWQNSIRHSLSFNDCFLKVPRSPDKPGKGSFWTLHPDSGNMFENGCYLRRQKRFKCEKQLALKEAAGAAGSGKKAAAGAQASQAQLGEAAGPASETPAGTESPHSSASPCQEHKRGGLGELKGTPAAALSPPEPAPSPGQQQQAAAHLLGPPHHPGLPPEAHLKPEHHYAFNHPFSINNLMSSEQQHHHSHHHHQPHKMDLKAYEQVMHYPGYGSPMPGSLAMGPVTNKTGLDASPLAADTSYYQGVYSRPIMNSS

CCCCCCCCOC(=O)c1ccccc1C(=O)OCCCCCCCC
active: [13] 40.1 µM
not listed: [19]
inactive: all other assays above

Cc1cc(-c2ccc(N)c(C)c2)ccc1N
active: [4] 14.6 µM and 12.8 µM
not listed: [19]
inactive: all other assays above

COc1ccc(O)c(C(C)(C)C)c1
active: [2] 100 µM | [5] 111 µM | [13] 52.6 µM | [16] 148 µM | [17] 25.7 µM | [18] 146 µM
inactive: all other assays above

c1cc2ccc3cccc4ccc(c1)c2c34
inactive: all assays above

C1CC2OC2CC1C1CO1 (stereo not given)
not listed: [19]
inactive: all other assays above

Cc1ccc(O)c(C)c1
not listed: [17]
inactive: all other assays above
